Calls of active or inactive are those of the source. Unless noted, how the calls were made is not given here.

The subject of assay [1] is Wnt5a (protein binding on small-molecule microarray). Put plainly: small molecules binding Wnt5a protein – biophysical, small-molecule microarray, 635/667 nm fluorescence, primary screen (AID 1142).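 Further: fluorescence read at 667 nm with signal to noise per printed feature.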 Conditions: 635 nm fluorescence, higher = more signal.
The nature of assay [2]: ATP-based viability of Huh7 replicon cells – cell-based, CellTiter-Glo luminescence, basal, 48 h, cytotoxicity control for HCV replication inhibitor project, primary screen (AID 1143).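 Further: Huh7 hepatoma cells carrying a hepatitis C replication reporter with no stimulus; test concentration not given here.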 Conditions: higher = more signal, called active from +8 up or from −8 down. In general terms: In antiviral work, replicon cells carry a viral genome segment that copies itself.
Assay [3] can be described thus: Pseudomonas biofilm growth suppression – PAO1 strain, BacTiter-Glo luminescence, LB-PBS, primary screen (AID 1144). The note with it: P. aeruginosa PAO1 biofilm, 12 h, higher = more signal.
Assay [4] is described as follows: basal CRE-LacZ reporter activity in PC12 – cell-based, unstimulated, primary screen (AID 1145). The note with it: no forskolin, luminescence, 4.5 h, higher = more signal, called active from +8 up or from −8 down.
Assay [5] can be described thus: forskolin-driven CRE-LacZ activity in PC12 – cell-based, CRE-LacZ reporter, forskolin-stimulated, primary screen (AID 1146).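 Further: PC12 cells with 6xCRE LacZ reporter stimulated by forskolin 10 µM; beta-galactosidase reporter signal reflecting CREB driven transcription.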 Conditions: luminescence, 4.5 h, higher = more signal, called active from +8 up or from −8 down.
Assay [6] has as its target Streptavidin (Streptomyces avidinii) (UniProt P22629). Put plainly: compounds binding control protein streptavidin – biophysical, small-molecule microarray, 635/667 nm fluorescence, artefact control for SMM compound annotation, primary screen (AID 1147).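 Further: signal reflects streptavidin binding to arrayed compounds as a control protein.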 The note with it: higher = more signal.
Assay [7] in a line: probe aInhba binding on compound microarray – biochemical, small-molecule microarray, 635/667 nm fluorescence, primary screen (AID 1148).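 Further: score merges 667nm spot fluorescence with signal-to-noise for antibody binding to printed compounds.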 The note with it: higher = more signal.
Assay [8] concerns the target Torsin-1A (Homo sapiens) (UniProt O14656). As to the kind of experiment: TOR1A wild-type binding on microarray – cell lysate, small-molecule microarray, lysate, 635/667 nm, primary screen (AID 1149). Conditions: COS7 hTOR1A-WT lysate, 635 nm fluorescence, higher = more signal.
Assay [9] has the same target. Put plainly: torsin A mutant lysate binding on microarrays – cell lysate, small-molecule microarray, COS7 lysate, 635/667 nm fluorescence, primary screen (AID 1150).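 Further: score pools 667 nm emission and signal to noise measuring lysate protein binding.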 Conditions: COS7 hTOR1A mutant lysate, 635 nm fluorescence, higher = more signal.
In assay [10] the test system is Sonic hedgehog protein (Shh). As to the kind of experiment: Sonic hedgehog microarray binding compounds – biochemical, small-molecule microarray, 635/667 nm fluorescence, primary screen (AID 1151).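 Further: Shh protein binding to compounds spotted on small-molecule microarray slides; score combines spot fluorescence intensity with signal-to-noise across triplicate slides.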 The note with it: 635 nm fluorescence, higher = more signal.
The nature of assay [11]: optical density shifts of acrAB sulA E. coli – strain DRC41, OD650, 48 h, E. coli filamentation inducer project, primary screen (AID 1152).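 Further: E. coli MC1000 strain DRC41 lacking acrAB efflux pump and sulA.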 The note with it: higher = more signal, called active from +8 up or from −8 down.
Assay [12] in a line: probe aLefty1 binding on compound microarray – biochemical, small-molecule microarray, 635/667 nm fluorescence, primary screen (AID 1153).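 Further: score merges spot fluorescence with signal-to-noise ratio from the scanned slide images.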 The note with it: higher = more signal.
Assay [13] can be described thus: plasmodial surface anion channel blockers, osmotic lysis – cell-based, P. falciparum Indochina, OD700, 1 h, primary screen (AID 1154). The note with it: P. falciparum Indochina infected RBC osmotic lysis, higher = more signal, called active from +8 up or from −8 down.
Assay [14] in a line: plasmodial surface anion channel blockers, osmotic lysis – cell-based, P. falciparum Indochina, OD700, 2 h, primary screen (AID 1155).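 Further: lysis reports solute entry through the parasite surface anion channel PSAC.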 Conditions: P. falciparum Indochina infected erythrocytes, higher = more signal, called active from +8 up or from −8 down.
A short description of assay [15]: changes in parasitized red cell lysis, either direction – P. falciparum Indochina, OD700, 3 h, PSAC antagonist project, primary screen (AID 1156). Conditions: P. falciparum-infected erythrocytes, osmotic lysis, higher = more signal, called active from +8 up or from −8 down.
Assay [16] is described as follows: plasmodial surface anion channel blockers, osmotic lysis – cell-based, P. falciparum Indochina, OD700, 18 h, primary screen (AID 1157). The note with it: P. falciparum Indochina infected erythrocytes, osmotic lysis OD700, 18 h; higher = more signal, called active from +8 up or from −8 down.
The nature of assay [17]: S6 kinase pathway phospho-S6 level changes – cell-based, A549, cytoblot, luminescence, serum-stimulated, primary screen (AID 1158).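 Further: serum-stimulated A549 lung adenocarcinoma cells; signal is phosphorylated S6 detected by cytoblot immunostaining with HRP secondary.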 Conditions: 5 h, higher = more signal.
The target in assay [18] is NADPH oxidase 2 (Homo sapiens) (UniProt P04839). As to the kind of experiment: compounds shifting NOX2 Amplex Red fluorescence – cell-based, HEK293-NOX2, PMA-stimulated, NOX inhibitor project, primary screen (AID 1159). Further: test concentration not given here. The note with it: 45 min, higher = more signal, called active from +8 up or from −8 down.
Assay [19] addresses NADPH oxidase 4 (Homo sapiens) (UniProt Q9NPH5). As to the kind of experiment: compounds shifting NOX4 Amplex Red fluorescence – cell-based, HEK293-NOX4, tetracycline-induced, NOX inhibitor project, primary screen (AID 1160). The note with it: HEK293-NOX4, Amplex Red H2O2 fluorescence, 45 min; higher = more signal, called active from +8 up or from −8 down.
For assay [20], the target named is NADPH oxidase 5 (Homo sapiens) (UniProt Q96PH1). Put plainly: compounds shifting NOX5 Amplex Red fluorescence – cell-based, HEK293-NOX5, NOX inhibitor project, primary screen (AID 1161). The note with it: HEK293-NOX5, ionomycin, 45 min, higher = more signal.
Sequence of NADPH oxidase 5 (Homo sapiens) (Q96PH1 whole entry, looked up): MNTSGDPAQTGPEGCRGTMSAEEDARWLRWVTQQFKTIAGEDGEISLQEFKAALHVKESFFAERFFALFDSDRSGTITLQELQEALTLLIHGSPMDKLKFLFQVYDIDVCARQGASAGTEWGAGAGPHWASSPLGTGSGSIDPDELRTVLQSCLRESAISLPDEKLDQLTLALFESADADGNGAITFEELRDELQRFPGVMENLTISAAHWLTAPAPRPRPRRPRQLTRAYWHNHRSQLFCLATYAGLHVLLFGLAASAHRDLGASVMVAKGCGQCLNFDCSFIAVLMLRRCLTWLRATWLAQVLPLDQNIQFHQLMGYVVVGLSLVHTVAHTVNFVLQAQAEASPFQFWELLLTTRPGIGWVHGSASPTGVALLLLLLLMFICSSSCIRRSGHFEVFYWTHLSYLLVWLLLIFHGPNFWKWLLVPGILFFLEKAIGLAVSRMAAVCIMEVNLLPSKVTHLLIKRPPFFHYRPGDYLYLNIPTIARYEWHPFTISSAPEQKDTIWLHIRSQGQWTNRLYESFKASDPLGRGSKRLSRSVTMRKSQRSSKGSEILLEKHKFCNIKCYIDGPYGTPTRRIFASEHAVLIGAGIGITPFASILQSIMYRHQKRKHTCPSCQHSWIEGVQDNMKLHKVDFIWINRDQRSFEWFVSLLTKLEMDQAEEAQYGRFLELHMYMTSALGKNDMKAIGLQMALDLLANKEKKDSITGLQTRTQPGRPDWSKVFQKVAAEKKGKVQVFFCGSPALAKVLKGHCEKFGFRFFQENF

Sequence of NADPH oxidase 2 (Homo sapiens) (P04839 whole entry, looked up): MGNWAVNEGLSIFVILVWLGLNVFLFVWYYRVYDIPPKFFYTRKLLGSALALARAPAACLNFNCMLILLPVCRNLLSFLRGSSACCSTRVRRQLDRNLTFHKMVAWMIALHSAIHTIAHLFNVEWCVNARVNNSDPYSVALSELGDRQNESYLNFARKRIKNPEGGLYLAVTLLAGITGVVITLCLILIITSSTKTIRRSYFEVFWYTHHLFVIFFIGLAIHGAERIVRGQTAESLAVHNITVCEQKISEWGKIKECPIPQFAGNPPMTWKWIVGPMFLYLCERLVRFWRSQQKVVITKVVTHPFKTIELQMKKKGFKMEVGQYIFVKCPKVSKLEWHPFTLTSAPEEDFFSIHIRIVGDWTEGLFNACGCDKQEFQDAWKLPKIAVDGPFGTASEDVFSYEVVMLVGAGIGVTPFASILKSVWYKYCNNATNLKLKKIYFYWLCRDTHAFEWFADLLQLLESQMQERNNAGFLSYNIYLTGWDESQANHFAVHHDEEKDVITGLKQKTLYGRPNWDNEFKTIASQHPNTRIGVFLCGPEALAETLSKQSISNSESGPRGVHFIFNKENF
Sequence of NADPH oxidase 4 (Homo sapiens) (Q9NPH5 whole entry, looked up): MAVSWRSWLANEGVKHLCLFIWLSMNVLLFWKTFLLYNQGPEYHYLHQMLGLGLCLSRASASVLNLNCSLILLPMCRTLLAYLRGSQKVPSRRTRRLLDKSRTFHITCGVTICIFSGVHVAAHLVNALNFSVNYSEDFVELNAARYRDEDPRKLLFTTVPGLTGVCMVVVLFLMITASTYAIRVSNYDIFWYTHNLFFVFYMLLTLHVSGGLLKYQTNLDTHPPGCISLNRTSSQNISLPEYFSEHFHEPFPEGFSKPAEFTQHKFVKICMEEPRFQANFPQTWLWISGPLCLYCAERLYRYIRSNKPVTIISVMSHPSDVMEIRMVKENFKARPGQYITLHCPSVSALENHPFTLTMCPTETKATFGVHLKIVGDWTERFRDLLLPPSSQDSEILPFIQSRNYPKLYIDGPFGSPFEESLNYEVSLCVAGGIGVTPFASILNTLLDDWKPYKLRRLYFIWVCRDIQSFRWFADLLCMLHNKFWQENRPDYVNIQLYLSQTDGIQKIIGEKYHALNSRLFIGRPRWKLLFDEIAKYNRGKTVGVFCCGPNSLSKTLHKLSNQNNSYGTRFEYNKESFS
Sequence of Torsin-1A (Homo sapiens) (O14656 whole entry, looked up): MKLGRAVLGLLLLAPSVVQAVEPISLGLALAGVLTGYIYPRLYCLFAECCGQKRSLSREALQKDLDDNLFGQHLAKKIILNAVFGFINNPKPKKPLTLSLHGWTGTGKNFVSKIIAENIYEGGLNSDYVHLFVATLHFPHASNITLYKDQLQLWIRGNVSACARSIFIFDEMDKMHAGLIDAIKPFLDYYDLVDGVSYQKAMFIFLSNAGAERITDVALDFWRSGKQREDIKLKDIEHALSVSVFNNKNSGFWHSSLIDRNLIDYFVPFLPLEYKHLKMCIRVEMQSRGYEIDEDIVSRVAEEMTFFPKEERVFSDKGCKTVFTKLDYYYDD
Sequence of Streptavidin (Streptomyces avidinii) (P22629 whole entry, looked up): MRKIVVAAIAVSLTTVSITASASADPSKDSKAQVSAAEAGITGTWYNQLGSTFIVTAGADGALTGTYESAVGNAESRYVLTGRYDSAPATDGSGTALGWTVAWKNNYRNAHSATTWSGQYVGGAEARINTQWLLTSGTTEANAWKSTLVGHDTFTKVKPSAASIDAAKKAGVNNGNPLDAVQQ

With `COc1ccc(COC(=O)NN=C2C[C@@H](O)[C@@H](O)[C@@H]3[C@@H]4C(=O)N([C@@H](C)c5ccccc5)C(=O)[C@@H]4CC[C@@H]23)cc1`, the composite z-score in assay [1] was 0.251; in [6], 0.409; in [7], 0.0111; with Torsin-1A (Homo sapiens) [8] it was 0.699; with Torsin-1A (Homo sapiens) [9], 0.388; in assay [10], -0.0113. Besides, the composite z-score in assay [12] was -0.102. In addition, the z-score is 1 (inactive) in assay [2]; -0.253 (inactive) in assay [3]; -0.113 (inactive) in assay [4]; 0.0521 (inactive) in assay [5]; 0.774 (inactive) in assay [11]; 0.823 (inactive) in assay [13]. In addition, the z-score is -0.119 (inactive) in [14]; -0.667 (inactive) in assay [15]; -0.0631 (inactive) in [16]; -0.339 in assay [17]; -0.247 (inactive) in assay [18]; 1.01 (inactive) in [19]. The z-score in assay [20] is -0.0473.
Take `CCOC(=O)CCN1C(=O)[C@H]2[C@H]3[C@H](O)[C@H](O)CC(=NOCC(C)C)[C@@H]3CC[C@H]2C1=O`: the composite z-score in assay [1] is 0.0707; in [6] it was -0.483; in assay [7], -0.0986; in the assay with Torsin-1A (Homo sapiens) [8], 2.79; with Torsin-1A (Homo sapiens) [9] it was 2.77; in assay [10], 1.1. Also, in assay [12], the composite z-score is -0.0051. The z-score in assay [2] was -1.76 (inactive); in assay [3] it was -0.123 (inactive); in [4] it was 0.424 (inactive); in assay [5], -0.209 (inactive); in assay [11], -0.214 (inactive); in assay [13] it was 6.67 (inactive). In addition, the z-score in assay [14] is 0.232 (inactive); in [15] it was -0.0758 (inactive); in [16] it was 0.134 (inactive); in [17], -0.651; in assay [18] it was 0.913 (inactive); in assay [19] it was 0.783 (inactive). Further, the z-score in [20] came out at 0.295.
As for `CCCC[C@H]1CN2[C@@H](CC[C@@H](C)[C@@H]2c2ccc(Br)cc2)C(=O)O1`, the composite z-score in assay [1] was 0.132; in [6] it was 0.426; in [7], -0.0494; with Torsin-1A (Homo sapiens) [8] it was 0.836; with Torsin-1A (Homo sapiens) [9], 0.716; in assay [10], 0.456. In assay [12], this compound had a composite z-score of -0.0275. The z-score in assay [2] is -1.44 (inactive); in assay [3], 0.616 (inactive); in [4] it was 0.755 (inactive); in [5], -0.0888 (inactive); in assay [11], -0.461 (inactive); in assay [13], 2.91 (inactive). The z-score is 0.809 (inactive) in assay [14]; -0.192 (inactive) in assay [15]; 0.711 (inactive) in [16]; -0.46 in assay [17]; 1.43 (inactive) in assay [18]; 0.516 (inactive) in assay [19]. In addition, in [20], the z-score was determined as 1.47.
With `COC(=O)[C@H](C)NC(=O)CCC1CC(OC(=O)NCc2ccc3c(c2)OCO3)CC2(CCCC(COC(=O)NCCc3ccc(Cl)cc3)O2)O1` (stereo not given in full), the composite z-score in [1] is -0.132; in assay [6], -0.334; in [7], -0.159; in the assay with Torsin-1A (Homo sapiens) [8] it was -0.157; in the assay with Torsin-1A (Homo sapiens) [9], 0.193; in [10] it was 0.579. Also, the composite z-score in [12] was -0.101. In addition, the z-score in assay [2] was 0.173 (inactive); in assay [3] it was -0.0135 (inactive); in [4], -0.526 (inactive); in assay [5], 0.336 (inactive); in assay [11], -0.51 (inactive); in [13], 2.17 (inactive). The z-score in assay [14] was 0.223 (inactive); in assay [15] it was 1.29 (inactive); in [16] it was 0.272 (inactive); in assay [17] it was 0.688; in assay [18], 1.73 (inactive); in assay [19], 0.148 (inactive). For the same compound, the z-score in assay [20] is 0.879.

For the origin of these results see PubChem BioAssay.
